Growth data for eleven molecules are collected here from PubChem BioAssay (NCI).

Each structure is given as a SMILES string. Compounds without any hit were thinned out: in the full panel of roughly 83,000, 20% have a hit.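 Cells were grown in 96-well plates and exposed to the test compound at a single concentration for 48 hours; results are reported as percent growth, with values below 10 considered active.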 A number with no mark means an inactive call. Calls of active or inactive are those of the source.

Some test systems named below: HCT-15 colon; HT29 colon; SNB-75 CNS; SNB-19 CNS; U251 CNS; PC-3 prostate; SK-MEL-5 melanoma; LOX IMVI melanoma; SK-MEL-28 melanoma; SK-MEL-2 melanoma; EKVX NSCLC; SN12C renal; UO-31 renal; TK-10 renal; ACHN renal; CAKI-1 renal; A498 renal; CCRF-CEM leukemia; MOLT-4 leukemia; UACC-62 melanoma.
Holding throughout (assay): NCI-60 one-dose screen, 48 h (100 = growth as untreated, 0 = no growth, -100 = all killed)
What all share (details): 10 µM unless noted

For the molecule `NS(=O)(=O)c1ccc(-n2nc(-c3ccc(Cl)cc3)c3ccccc3c2=O)cc1`, the growth was 94.5% with HCT-15 colon; 97.1% in the assay on HT29 colon; 79.2% in the assay with SNB-75 CNS; 85.6% with SNB-19 CNS; 103% with U251 CNS; 75.3% with PC-3 prostate. The growth was 90.3% in the assay on SK-MEL-5 melanoma; 83.6% in the assay with LOX IMVI melanoma; 117% in the assay on SK-MEL-28 melanoma; 110% with SK-MEL-2 melanoma; 82.5% with EKVX NSCLC; 93.4% in the assay with SN12C renal. Besides, the growth was 52.6% in the assay with UO-31 renal; 152% in the assay on TK-10 renal; 94.8% in the assay on ACHN renal; 95.9% with CAKI-1 renal; 123% with A498 renal; 70.3% in the assay on CCRF-CEM leukemia. Further, the growth with MOLT-4 leukemia is 59.5%.
As for `C#C[C@]1(O)CC[C@H]2[C@@H]3CC=C4c5sc(Nc6cc(F)ccc6F)nc5CC[C@]4(C)[C@H]3CC[C@@]21C`, the growth with HCT-15 colon is -28.4% (active); in the assay with HT29 colon, 8.03% (active); in the assay with SNB-75 CNS, -28.6% (active); with SNB-19 CNS it was 6.38% (active); in the assay on U251 CNS it was -15.2% (active); in the assay on PC-3 prostate it was -8.02% (active). In addition, the growth in the assay on SK-MEL-5 melanoma is 13.2%; in the assay on LOX IMVI melanoma, -77.7% (active); in the assay with SK-MEL-28 melanoma it was -44.9% (active); in the assay with SK-MEL-2 melanoma, -6.68% (active); in the assay on EKVX NSCLC, 23.9%; with SN12C renal, -43.1% (active). In addition, the growth is -98.3% (active) in the assay on UO-31 renal; 18.5% with TK-10 renal; -68.2% (active) in the assay with ACHN renal; -31.5% (active) in the assay on CAKI-1 renal; -13.4% (active) in the assay on A498 renal; 4.58% (active) in the assay on CCRF-CEM leukemia. For the same molecule, the growth in the assay with MOLT-4 leukemia is 6.12% (active).
For the molecule `CN(C)CCCNc1nc2ccccc2c2c(=O)c3cc(F)ccc3sc12`, the growth in the assay with HCT-15 colon was 17.7%; with HT29 colon it was 4.32% (active); in the assay on SNB-75 CNS, 65.6%; with SNB-19 CNS, 68.4%; in the assay with U251 CNS it was 28.5%; with PC-3 prostate it was 50.2%. Besides, the growth in the assay on SK-MEL-5 melanoma is 72.6%; in the assay with LOX IMVI melanoma it was -95% (active); in the assay with SK-MEL-28 melanoma, -42.4% (active); in the assay on SK-MEL-2 melanoma it was 87.3%; in the assay with EKVX NSCLC, 66.3%; in the assay with SN12C renal, 61.2%. The growth in the assay on UO-31 renal is 24.9%; in the assay on TK-10 renal, 59.7%; with ACHN renal it was 21.5%; in the assay with CAKI-1 renal it was 8.81% (active); in the assay on A498 renal, 26.6%; in the assay on CCRF-CEM leukemia, 10% (active). In the assay with MOLT-4 leukemia, the growth is -11.2% (active).
On to `Fc1cc(-c2nnc3n2NC(=Nc2ccc(Cl)cc2)CS3)c(Cl)cc1Cl`, for which the growth in the assay on HCT-15 colon was 97.3%; in the assay on HT29 colon, 93.8%; in the assay with SNB-75 CNS, 71.7%; in the assay on SNB-19 CNS it was 93.6%; in the assay on U251 CNS, 94.9%; in the assay on PC-3 prostate it was 111%. The growth with SK-MEL-5 melanoma is 88.9%; in the assay with LOX IMVI melanoma it was 86.5%; in the assay on SK-MEL-28 melanoma, 99%; with SK-MEL-2 melanoma it was 88.3%; with EKVX NSCLC, 95.2%; with SN12C renal, 108%. The growth in the assay with UO-31 renal was 65.6%; in the assay with TK-10 renal, 91.6%; in the assay with ACHN renal, 95.2%; with CAKI-1 renal it was 94.2%; with A498 renal, 77.8%; in the assay on CCRF-CEM leukemia, 214%. Also, the growth in the assay with MOLT-4 leukemia is 87%.
Turning to `NC(=O)Nc1ccc2ncnc(Nc3ccc(Cl)cc3)c2c1`, the growth in the assay on HCT-15 colon is 93.1%; with HT29 colon, 91.6%; in the assay on SNB-75 CNS it was 95%; in the assay on SNB-19 CNS, 78.6%; with U251 CNS, 95.7%; in the assay with PC-3 prostate it was 79%. In addition, the growth in the assay on SK-MEL-5 melanoma is 89.2%; with LOX IMVI melanoma, 95.5%; with SK-MEL-28 melanoma, 106%; in the assay with SK-MEL-2 melanoma, 127%; in the assay on EKVX NSCLC, 22.4%; in the assay on SN12C renal, 81.9%. In addition, the growth in the assay on UO-31 renal is 58%; in the assay with TK-10 renal, 26.5%; with ACHN renal, 47.4%; in the assay with CAKI-1 renal, 40.1%; in the assay with A498 renal it was 43.4%; in the assay on CCRF-CEM leukemia it was 96%. Also, in the assay with MOLT-4 leukemia, the growth was 71.2%.
On to `CN(C(=O)NCc1cccc(F)c1Cl)[C@H](COC(=O)Nc1cc2ccccc2cn1)CC(O)CO` (stereo partly drawn), for which the growth with HCT-15 colon is 101%; in the assay with HT29 colon, 99.4%; in the assay on SNB-75 CNS it was -21.4% (active); in the assay with SNB-19 CNS, 97.2%; with U251 CNS, 74%; in the assay with PC-3 prostate it was 80.8%. Besides, the growth in the assay on SK-MEL-5 melanoma was 103%; in the assay on LOX IMVI melanoma, 61.9%; in the assay with SK-MEL-28 melanoma, 119%; with SK-MEL-2 melanoma, 113%; with EKVX NSCLC, 77.4%; in the assay with SN12C renal, 86.1%. For the same molecule, the growth in the assay with UO-31 renal was 51.8%; in the assay on TK-10 renal, 101%; in the assay with ACHN renal, 107%; with CAKI-1 renal it was 25.8%; with A498 renal, 54.7%; in the assay with CCRF-CEM leukemia it was 64.9%. Besides, the growth in the assay with MOLT-4 leukemia was 94.9%.
For the molecule `CCCCn1c(-c2ccc(C(=O)O/N=C(\N)c3ccc(OC)cc3)cc2)nc(-c2ccccc2)c1-c1ccccc1`, the growth in the assay on HCT-15 colon was -47.5% (active); in the assay on HT29 colon, 21.8%; in the assay on SNB-75 CNS it was -31.1% (active); in the assay with SNB-19 CNS, 23.9%; in the assay on U251 CNS it was -52.6% (active); in the assay on PC-3 prostate, -7.41% (active). The growth in the assay on SK-MEL-5 melanoma is 41.8%; with UACC-62 melanoma, 29.1%; with SK-MEL-28 melanoma, 47%; in the assay on SK-MEL-2 melanoma it was 52.6%; in the assay with EKVX NSCLC it was -79.2% (active); in the assay with SN12C renal, -62.7% (active). Besides, the growth was -93.7% (active) with UO-31 renal; -78.8% (active) with TK-10 renal; -97.9% (active) in the assay with ACHN renal; -46.3% (active) with CAKI-1 renal; 20.9% with A498 renal; -48.7% (active) in the assay on CCRF-CEM leukemia. Moreover, the growth in the assay on MOLT-4 leukemia is -39.7% (active).
Regarding `COc1ccc(/C=C(\C#N)n2nnc3c(F)cccc32)cc1`, the growth is 13.8% with HCT-15 colon; 13.4% in the assay on HT29 colon; -58.8% (active) with SNB-75 CNS; 30.7% in the assay on SNB-19 CNS; 23.7% in the assay with U251 CNS; 29.8% in the assay on PC-3 prostate. Also, the growth with SK-MEL-5 melanoma is 32.3%; with LOX IMVI melanoma, 19.8%; in the assay with SK-MEL-28 melanoma, 36.4%; with SK-MEL-2 melanoma it was 24.1%; in the assay on EKVX NSCLC, 32.3%; in the assay with SN12C renal it was 24.2%. The growth was 39.4% in the assay with UO-31 renal; 45.3% in the assay with TK-10 renal; 28.3% with ACHN renal; 24.8% in the assay with CAKI-1 renal; -29.1% (active) in the assay with A498 renal; 18.9% in the assay on CCRF-CEM leukemia. In addition, the growth in the assay with MOLT-4 leukemia was 14.4%.
Take `COc1cc(C(=O)c2cnc(-c3cccc4[nH]ccc34)[nH]2)cc(OC)c1OC`: the growth in the assay with HCT-15 colon is 17.8%; with HT29 colon it was 7.58% (active); in the assay on SNB-75 CNS it was 30.5%; with SNB-19 CNS it was 40.3%; with U251 CNS, 20.2%; in the assay on PC-3 prostate, 22.4%. Also, the growth with SK-MEL-5 melanoma was -23.6% (active); in the assay with LOX IMVI melanoma, 28.1%; in the assay on SK-MEL-28 melanoma, 55.1%; with SK-MEL-2 melanoma it was 39.9%; in the assay on EKVX NSCLC it was 42.4%; with SN12C renal it was 31.1%. Moreover, the growth in the assay with UO-31 renal was 26.7%; with TK-10 renal it was 63.4%; with ACHN renal it was 30.2%; in the assay on CAKI-1 renal, 16.7%; with A498 renal, -15.9% (active); in the assay with MOLT-4 leukemia, 14.2%.
On to `COc1ccc(CNC(=O)[C@H](O)[C@@H](N)Cc2ccccc2)cc1`, for which the growth in the assay on HCT-15 colon is 107%; in the assay on HT29 colon, 103%; in the assay on SNB-75 CNS, 86%; with SNB-19 CNS it was 102%; with U251 CNS, 101%; in the assay on PC-3 prostate, 108%. The growth in the assay on SK-MEL-5 melanoma was 105%; in the assay on LOX IMVI melanoma it was 97.6%; in the assay on SK-MEL-28 melanoma, 107%; in the assay with SK-MEL-2 melanoma, 123%; in the assay with EKVX NSCLC, 99.8%; with SN12C renal, 97.5%. In addition, the growth was 92% in the assay on UO-31 renal; 102% in the assay on TK-10 renal; 107% with ACHN renal; 90.7% in the assay on CAKI-1 renal; 90.8% with A498 renal; 102% in the assay on CCRF-CEM leukemia. Besides, the growth in the assay on MOLT-4 leukemia is 107%.
For the molecule `O=c1ccn(Cc2cn(-c3c4ccccc4nc4ccccc34)nn2)c(=O)[nH]1`, the growth was 91.6% in the assay with HCT-15 colon; 104% with HT29 colon; 102% in the assay on SNB-75 CNS; 94.1% with SNB-19 CNS; 89.5% in the assay on U251 CNS; 97.5% in the assay on PC-3 prostate. Moreover, the growth is 91.3% in the assay with SK-MEL-5 melanoma; 91.4% in the assay on UACC-62 melanoma; 102% with SK-MEL-28 melanoma; 98% with SK-MEL-2 melanoma; 103% with EKVX NSCLC; 92.7% in the assay with SN12C renal. For the same molecule, the growth in the assay on UO-31 renal is 88%; in the assay with TK-10 renal, 93.8%; in the assay with ACHN renal, 95.4%; in the assay on CAKI-1 renal it was 96.8%; in the assay with A498 renal it was 81.8%; in the assay on CCRF-CEM leukemia, 83.9%. In addition, the growth in the assay with MOLT-4 leukemia is 79.5%.
